Laboratory results reported in PubChem BioAssay (NCATS).
Results filed as inconclusive are left out. A call without a number means that no potency is given here. The source made the active and inactive calls. Unless noted, calls follow the shape of the dose curve; as a rule, active = well fitted curve in the direction sought with a large enough effect; inconclusive = small, poorly fitted or top-dose-only effect, or another doubt; inactive = no such curve, though single readings can be large; an effect the other way counts as inactive or inconclusive.

Key:
[1] = qHTS assay for measurement of the activity of small molecule inhibitors on Zika virus induced Caspase-3 activity in human iPSC derived neural progenitor cells (hNPCs) (AID 1224857); also: nearly all actives have a fitted effect of over 65% in size
Outline: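 Zika virus (2 FFU/cell) infection of human iPSC-derived NPCs, 6 h, following 1 h compound preincubation. Read-out: Caspase-Glo 3/7 luminescence.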

[2] = qHTS assay for measurement of the activity of small molecule inhibitors on Zika virus induced Caspase-3 activity in human astrocytoma cells (AID 1224859)
Outline: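 Caspase activation in ZIKV-infected SNB-19 cells (2 FFU/cell, 6 h) measured by Caspase-Glo 3/7 luminescence after 30 min RT; compound pre-incubated 1 h; normalised to uninfected and infected controls.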

[3] = qHTS assay to identify small molecule inhibitors of chordoma cells - UCH-1 (AID 1259355); also: nearly all actives have a fitted effect of over 55% in size; also: potency is read from the fitted curve at half-maximal effect
Outline: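 Seed 800 cells per well; incubate overnight at 37 C, 5% CO2. Add test compounds (15 concentrations), then the auranofin–topoisomerase-agent combination. Incubate 48hr, add CellTiter-Glo, wait 30min, read luminescence.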

[4] = qHTS assay to identify small molecule inhibitors of chordoma cells - UCH-2 (AID 1259356)
[5] = P-glycoprotein substrates identified in KB-8-5-11 adenocarcinoma cell line, qHTS therapeutic library screen (AID 1346987); also: nearly all actives have a fitted effect of over 65% in size; also: potency is read from the fitted curve at half-maximal effect
Outline: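 KB-8-5-11: colchicine-selected sub-line of KB-3-1 over-expressing P-gp; assay medium lacked colchicine. 72 h drug exposure at 37 degree C, CellTiter-Glo.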

[6] = Natriuretic polypeptide receptor (hNpr1) antagonism - Pilot counterscreen GloSensor control cell line (AID 1347045; calls by dose curve)
Outline: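 HEK293 cells carrying the GloSensor cGMP sensor (GIP/pGS-40F) were loaded with 2% GloSensor reagent for 2 h, exposed to compounds for 30 min, and then stimulated with 50 uM sodium nitroprusside for 20 min at room temperature.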

[7] = qHTS profiling of the MIPE4 collection as inhibitors of Plasmodium falciparum (DD2) proliferation (AID 743345; call rule not given here); details: P. falciparum Dd2 in erythrocytes, SYBR Green DNA, 72 h; at 28.5 µM (top of the series)
Outline: (§1)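 Erythrocytes infected with P. falciparum (0.3% parasitemia, 2.5% hematocrit) incubated with compounds 72 h at 37 C, 5% CO2. Lysis with saponin/Triton buffer containing SYBR Green I, overnight at room temperature in the dark; DNA fluorescence (485/535 nm) normalised to 0.29 uM artemisinin and DMSO.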

[8] = qHTS profiling of the MIPE4 collection as inhibitors of Plasmodium falciparum (DD2) proliferation (Rep 2) (AID 743346; call rule not given here); details: P. falciparum Dd2 in erythrocytes, SYBR Green DNA, 72 h; at 28.5 µM (top of the series)
Outline: as §1

[9] = qHTS profiling of the MIPE4 collection as inhibitors of Plasmodium falciparum (HB3) proliferation (AID 743347; call rule not given here); details: P. falciparum HB3 in erythrocytes, SYBR Green DNA, 72 h; at 28.5 µM (top of the series)
Outline: as §1

| Structure (SMILES) | Potency [1] | outcome [2] | Potency [3] | Potency [4] | Potency [5] | outcome [6] | parasite growth remaining, % of DMSO control (lower = more inhibition) [7] [%] | parasite growth, % of control (lower = inhibition) [8] [%] | growth, % of control [9] [%] |
| --- | --- | --- | --- | --- | --- | --- | --- | --- | --- |
| COc1ccc2c(c1)c1c3n2CCN(C)C3=NCC1 | inactive | inactive | inactive | inactive | inactive | – | – | – | – |
| COc1ccc(CCN(C)CCCN2CCc3cc(OC)c(OC)cc3CC2=O)cc1OC | inactive | inactive | inactive | inactive | inactive | – | – | – | – |
| CCOC(=O)c1c(N)sc2c1CCN(Cc1ccccc1)C2 | inactive | inactive | inactive | inactive | inactive | – | – | – | – |
| O=C(Oc1cccc2cccnc12)c1ccccc1 | inactive | inactive | inactive | inactive | inactive | – | – | – | – |
| CCc1oc2ccccc2c1C(=O)c1cc(Br)c(O)c(Br)c1 | inactive | inactive | inactive | inactive | inactive | – | – | – | – |
| CCCc1ncc(C[n+]2ccccc2C)c(N)n1 | inactive | inactive | inactive | inactive | inactive | – | – | – | – |
| CCN(CC)CCNC(=O)c1cc(Br)c(N)cc1OC | inactive | inactive | inactive | inactive | inactive | – | – | – | – |
| COc1ccc(-c2cc(C(F)F)nn2-c2ccc(S(N)(=O)=O)cc2)cc1F | inactive | inactive | inactive | inactive | inactive | – | – | – | – |
| O=C1C(O)=C(O)C(=O)C(O)=C1O | inactive | inactive | inactive | inactive | inactive | – | – | – | – |
| CN(C)C(=O)Nc1ccc(Cl)c(Cl)c1 | inactive | inactive | inactive | inactive | inactive | – | – | – | – |
| Cc1nc(-c2ccc(Cl)cc2)oc1COC(C)(C)C(=O)O | inactive | inactive | inactive | inactive | inactive | – | – | – | – |
| Nc1ccc(C(=O)NCC(=O)O)cc1 | inactive | inactive | inactive | inactive | inactive | – | – | – | – |
| CC(C)(Cc1c[nH]c2ccccc12)NCC(O)COc1ccccc1C#N (centres undefined) | inactive | inactive | inactive | inactive | inactive | – | – | – | – |
| CCCCC(CC)COC(=O)c1ccc(N(C)C)cc1 (centres undefined) | inactive | inactive | inactive | inactive | inactive | – | – | – | – |
| C[C@@H](O)[C@H]1C(=O)N2C(C(=O)O)=C([C@H]3CCCO3)S[C@H]12 | inactive | inactive | inactive | inactive | inactive | – | – | – | – |
| Cc1cc(-c2ccccc2)nnc1NCCN1CCOCC1 | inactive | inactive | inactive | inactive | inactive | – | – | – | – |
| CC(C)(C)CC(C)(C)c1ccc(O)c(-n2nc3ccccc3n2)c1 | inactive | inactive | inactive | inactive | inactive | – | – | – | – |
| CCCCCCCCCCCCCCCC(=O)O | inactive | inactive | inactive | inactive | inactive | – | – | – | – |

| Structure (SMILES) | Potency [1] | outcome [2] | Potency [3] | Potency [4] | Potency [5] | outcome [6] | parasite growth remaining, % of DMSO control (lower = more inhibition) [7] [%] | parasite growth, % of control (lower = inhibition) [8] [%] | growth, % of control [9] [%] |
| --- | --- | --- | --- | --- | --- | --- | --- | --- | --- |
| CCOC(=O)[C@@](C)(N)Cc1ccc(O)c(O)c1 | inactive | inactive | inactive | inactive | inactive | – | – | – | – |
| O=S(c1cc(Cl)cc(Cl)c1O)c1cc(Cl)cc(Cl)c1O | inactive | inactive | inactive | inactive | inactive | – | – | – | – |
| CCOc1ccccc1OCCN[C@H](C)Cc1ccc(OC)c(S(N)(=O)=O)c1 | inactive | inactive | inactive | inactive | inactive | – | – | – | – |
| CC(C)Cn1cnc2c1c(=O)n(C)c(=O)n2C | inactive | inactive | inactive | inactive | inactive | – | – | – | – |
| CN1CCN(c2c(F)cc3c(=O)c(C(=O)O)cn4c3c2SCC4)CC1 | inactive | inactive | inactive | inactive | inactive | – | – | – | – |
| CN1CCC[C@@H]1CCO[C@](C)(c1ccccc1)c1ccc(Cl)cc1 | inactive | inactive | inactive | inactive | inactive | – | – | – | – |
| CC(CNC1CCCCC1)OC(=O)c1ccccc1 (centres undefined) | inactive | inactive | inactive | inactive | inactive | – | – | – | – |
| Cc1ccccc1OCC(O)CO (centres undefined) | inactive | inactive | inactive | inactive | inactive | – | – | – | – |
| CCOC(=O)[C@H](CCc1ccccc1)N[C@@H](C)C(=O)N1[C@H](C(=O)O)C[C@H]2CCCC[C@@H]21 | inactive | inactive | inactive | inactive | inactive | inactive | – | – | – |
| Cc1c(-c2ccccc2)oc2c(C(=O)OCCN3CCCCC3)cccc2c1=O | inactive | inactive | inactive | inactive | inactive | – | – | – | – |
| CCCCCCCCNC(C)C(O)c1ccc(SC(C)C)cc1 (centres undefined) | inactive | inactive | 35.5 µM (active) | inactive | 11.6 µM (active) | – | – | – | – |
| CCCCCCCCCCCCOCCOCCOCCOCCOCCOCCOCCOCCOCCO | inactive | inactive | inactive | inactive | 3.26 µM (active) | – | – | – | – |
| CCCCCCCCCCC[C@@H](C[C@@H]1OC(=O)[C@H]1CCCCCC)OC(=O)[C@H](CC(C)C)NC=O | inactive | inactive | inactive | inactive | inactive | – | – | – | – |
| CCOC(=O)Nc1ccc2c(c1)N(C(=O)CCN1CCOCC1)c1ccccc1S2 | inactive | inactive | inactive | inactive | inactive | – | 85.2 | 68.2 | 41.6 |
| O=C(O)C(Cc1cc(I)c(O)c(I)c1)c1ccccc1 (centres undefined) | inactive | inactive | inactive | inactive | inactive | – | – | – | – |
| CCCCC(CC)CN1CN(CC(CC)CCCC)CC(C)(N)C1 (centres undefined) | inactive | inactive | inactive | inactive | inactive | – | – | – | – |
| O=C1C(CCS(=O)c2ccccc2)C(=O)N(c2ccccc2)N1c1ccccc1 (centres undefined) | inactive | inactive | inactive | inactive | inactive | – | – | – | – |
